Measurements as given in the supplement of paper PMC10811239.

Assays:
Assay in all cases: bioluminescence (viable cell) signal fold change after vs before treatment, normalised to DMSO (ratio); higher = more tumour cell growth / less inhibition
Details in all cases: 10 µM; treatment time 6 days
[1] = test system: LEGO organoid PT (PTEN-/-; TP53-/-)
Procedure: (§1)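 Luc2-labelled iPSC-derived glioblastoma-like organoids (LEGOs, genotypes PT = PTEN-/-;TP53-/-, PTCC = plus CDKN2A/B-/-, PTN = plus NF1-/-) were treated with 10 uM drug for 6 days (applied every other day) at 37 C. Bioluminescence imaging was done before treatment and 2 days after the last dose. BLI signals were normalised to the DMSO control on the same day and then to the pre-treatment signal (N=3).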

[2] = test system: LEGO organoid PTCC (PTEN-/-; TP53-/-; CDKN2A-/-; CDKN2B-/-)
Procedure: as §1

[3] = test system: LEGO organoid PTN (PTEN-/-; TP53-/-; NF1-/-)
Procedure: as §1

| Compound | bioluminescence [1] | bioluminescence [2] | bioluminescence [3] |
| --- | --- | --- | --- |
| O=C(O)c1cc(/N=N/c2ccc(S(=O)(=O)Nc3ccccn3)cc2)ccc1O [Sulfasalazine] | 0.941 | 1.43 | 0.504 |
| Nc1nc2c(ncn2COC(CO)CO)c(=O)[nH]1 [Ganciclovir] | 4.35 | 1.62 | 2.38 |
| NCC[C@H](O)C(=O)N[C@@H]1C[C@H](N)[C@@H](O[C@H]2O[C@H](CN)[C@@H](O)[C@H](O)[C@H]2O)[C@H](O)[C@H]1O[C@H]1O[C@H](CO)[C@@H](O)[C@H](N)[C@H]1O.O=S(=O)(O)O.O=S(=O)(O)O [Amikacin disulfate] | 1.24 | 1.21 | 0.614 |
